Inhibition data for 68 compounds are collected here from PubChem BioAssay AID624413 (The Scripps Research Institute Molecular Screening Center, 2012).

Usually inhibition stands for the change of the read-out against control, counted positive when it falls.

Among all 1,400 compounds or so, about 160 (11%) were called active. Not all results are given here. Values without a mark were called inactive. Cut-off read from the data, not from the text of the source: active = inhibition above about 15%; inactive = the rest.

The nature of the test: viability loss in Jurkat lymphocytes – cell-based, luminescence, high throughput, cytotoxicity control for T. brucei MetRS inhibitor project (AID 624413).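 Note: 0% = vehicle and 100% = reference inhibitor.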 To be noted: Jurkat cells viability, ATP luminescence; at 8.3 µM; active compounds read high.
With `O=C(CSc1nc2ccccc2[nH]1)N/N=C/C=C\c1ccccc1[N+](=O)[O-]`, the inhibition was 0.15%.
Regarding `S=c1[nH]nc(CSCc2ccc(Cl)cc2Cl)n1-c1ccccc1`, the inhibition was 7.09%.
With `CCO[C@@H]1OC(C(=O)NCc2nc3ccccc3[nH]2)=C[C@H](C2CCCCC2)[C@H]1CCCO`, the inhibition was -0.5%.
As to `CCCCCCCC[n+]1cccc(C(=O)N2c3c(nc(N)[nH]c3=O)NC(C)C2C)c1` (stereo not drawn), the inhibition is 10%.
For `Clc1ccccc1SCc1nc2ccccc2[nH]1` the value was 7.62%; for `O=C(O)CCn1c(O)c(C=C2N=c3ccccc3=N2)sc1=S`, 0.39%.
For the compound `COC(=O)CN1C(=S)N(c2ccccc2)C(=O)C1CC(=O)Nc1ccc(Cl)cc1` (stereo not drawn), the inhibition is -3.1%.
Turning to `O=C(Cc1ccc(S(=O)(=O)N2CCOCC2)s1)Nc1ccc(Br)c(C(F)(F)F)c1`, the inhibition was 4.25%.
For `COc1ccc(-c2[nH]ncc2/C=N/NC(=O)c2cc(Br)ccc2O)c(OC)c1` the value was 2%; for `COc1ccc(NC(=O)C(NC(C)=O)C(=O)NCc2ccccc2Cl)cc1` (stereo not drawn), 3.32%; for `O=[N+]([O-])c1ccc(N2CCN(c3ccc(O)cc3)CC2)c(Cl)c1`, 1.76%.
For the compound `CC(=N\NC(=O)c1cc(Br)ccc1O)/C(=N/O)C(=O)Nc1ccccc1`, the inhibition is 9.24%.
Regarding `O=C(CSCC(=O)Nc1cccc([N+](=O)[O-])c1)Nc1ccccc1`, the inhibition is -0.93%.
Turning to `O=C(NNc1cc(Cl)cc(Cl)c1)c1c(F)cccc1Cl`, the inhibition is 1.84%.
Take `O=C(NNC(=O)c1ccc(-n2cncn2)c([N+](=O)[O-])c1)c1ccccc1`: the inhibition was 5.48%.
For `Fc1ccc(NC(=S)N2CCc3[nH]c4ccccc4c3C2)cc1` the value was -0.86%; for `O=C(Nc1ccc(S(=O)(=O)Nc2ncccn2)cc1)c1cncc(Br)c1`, -8.56%.
The result for `Cc1ccccc1OCC(=O)NNC(=O)c1ccc(-n2cncn2)c([N+](=O)[O-])c1` reads 5.5%; that for `CCCCN(C)Cc1c(C)[nH]c2ccc(Cl)cc2c1=O`, -0.56%.
As for `c1ccc2cc3c(NCCN4CCOCC4)ccnc3cc2c1`, the inhibition was 22.4% (active).
Regarding `COc1ccccc1-n1c(SCC(=O)Nc2ccc(Cl)cc2)nc(O)c(Cc2ccccc2)c1=O`, the inhibition is -1.69%.
For the compound `Cc1ccc(-c2cnc(C(O)c3cc(Cl)cc(Cl)c3)[nH]2)cc1` (stereo not drawn), the inhibition was 4.06%.
On to `CC(=O)c1ccc(NC(=O)c2ccc(-n3cncn3)c([N+](=O)[O-])c2)cc1`, for which the inhibition was 2.58%.
Turning to `Cc1cc(C)cc(NC(=O)N(C)Cc2ccccc2)c1`, the inhibition is -0.98%.
Take `CC(C)(C)c1ccc(/C=C2\SC(=O)N=C2N)cc1`: the inhibition was 7.36%.
Turning to `O=C(Nc1ccccc1)Nc1nnc(COc2ccccc2F)s1`, the inhibition was 5.35%.
For `Cc1ccc(O)c(CNc2nc3ccccc3[nH]2)c1`, the inhibition was 24.5% (active).
In the case of `OC(c1cc(Cl)cc(Cl)c1)c1ncc(-c2ccccc2C(F)(F)F)[nH]1` (stereo not drawn), the inhibition is 6.67%.
As to `O=C(NCCN1CCOCC1)c1ccccc1N1C(=O)[C@@H]2Cc3c([nH]c4ccccc34)C(c3cccc(Cl)c3)N2C1=O` (stereo partly drawn), the inhibition is -0.67%.
For the compound `Cn1c(CCCOc2ccc(Cl)cc2Cl)n[nH]c1=S`, the inhibition is 1.8%.
For `COc1ccc(CCn2ccc(O)c(Cc3ccc(Cl)cc3Cl)c2=O)cc1OC` the value was 9.61%.
Turning to `c1ccc2cc3[nH]c(CN4CCCCC4)nc3cc2c1`, the inhibition was -5.35%.
On to `O=C(NCc1cccc(CNC(=O)Nc2cccc(O)c2)c1)Nc1cccc(O)c1`, for which the inhibition was 13.5%.
On to `CSc1nsc(NC(=O)Nc2ccccc2)n1`, for which the inhibition is 10%.
The result for `Cc1ccc(S(=O)(=O)c2c[nH]c3ccc(C)cc3c2=O)cc1` reads 4.57%; that for `Cc1ccc(CNC(=O)CSc2nnc3c(n2)[nH]c2ccc(F)cc23)cc1`, -1.93%; that for `c1ccc(CN=C2Nc3ccccc3CS2)nc1`, 0.23%.
As for `Clc1ccc(-c2cc(C3CCNCC3)[nH]n2)c(Cl)c1`, the inhibition is -0.28%.
Turning to `Cc1ccc(NC(=O)C(C)c2cccc(C(=O)c3ccccc3)c2)cc1` (stereo not drawn), the inhibition was 1.82%.
Take `Cc1ccc(S(=O)(=O)N(C)C)cc1NC(=O)c1ccc(-n2cncn2)c([N+](=O)[O-])c1`: the inhibition was -2.08%.
For `Cc1c(CN2CCC(CO)(CCOc3ccccc3)CC2)[nH]c2ccc(Cl)cc12` the value was 13.6%.
For `CN(C(=O)CSc1nnc(Nc2ccccc2)s1)C1CCS(=O)(=O)C1` (stereo not drawn), the inhibition was 3.56%.
For `Cc1ccc(N2C(=O)CC(NCc3ccc4c(c3)OCO4)C2=O)cc1Cl` (stereo not drawn) the value was -6.39%; for `CCCCCn1nnnc1-c1nc2cc3ccccc3cc2[nH]c1=O`, 55.2% (active).
Turning to `CN(C(=O)CSc1nnc(-c2c[nH]c3ccccc23)o1)C1CCS(=O)(=O)C1` (stereo not drawn), the inhibition is -7.37%.
`OCCNc1nc2ccccc2n1-c1ncnc2sc3c(c12)CCC3`: the inhibition was 9.96%.
Turning to `O=C(Cn1c(NCCO)nc2ccccc21)c1ccc(Cl)cc1Cl`, the inhibition was 4.95%.
Take `O=S(=O)(NCc1ccc(Cl)cc1Cl)c1cccs1`: the inhibition was -0.99%.
Consider `O=C(Nc1cccc([N+](=O)[O-])c1)N1CCc2ccccc2C1`, for which the inhibition was 17% (active).
As for `O=C(O)c1ccc(NS(=O)(=O)c2ccc3c(c2)C(=O)c2cc(S(=O)(=O)Nc4ccc(C(=O)O)cc4)ccc2-3)cc1`, the inhibition was -0.7%.
In the case of `NC1=NC(=O)S/C1=C\c1ccc(O)cc1`, the inhibition is 7%.
`O=C(OCc1nc2ccccc2[nH]1)C1CCCCC1`: the inhibition is -2.05%.
For `CCCCN1C[C@H](c2ccc(Br)cc2)[C@@H](CC(=O)Nc2ccc(Br)cc2)C1=O` the value was 7.69%; for `O=C(/C(=N\O)n1cncn1)c1ccc(Br)cc1Br`, -3.9%.
With `O=S(=O)(c1ccc(Br)cc1)N1CCC(c2nc3ccccc3[nH]2)CC1`, the inhibition was 35.4% (active).
Turning to `CC(C)OCCCNc1ncnc2c1[nH]c1ccc(F)cc12`, the inhibition was 47.3% (active).
With `O=C1CCCN1CCCNc1ncnc2c1[nH]c1ccccc12`, the inhibition is -1.7%.
The result for `Cc1ccc(S(=O)(=O)c2c[nH]c3ccc(Cl)cc3c2=O)cc1` reads 5.58%; that for `COC(=O)/C(=C\Nc1ccccc1)NC(=O)c1ccc(Cl)cc1Cl`, 11.3%.
As for `O=C(NCC(O)c1nc2ccccc2[nH]1)c1ccc(Br)cc1` (stereo not drawn), the inhibition is 1.16%.
On to `CCN1CCCC1CNc1ncnc2c1[nH]c1ccc(F)cc12` (stereo not drawn), for which the inhibition is -1.19%.
In the case of `O=C(Cn1c2[n+](c3ccc(C(F)(F)F)cc31)CCCCC2)Nc1c(F)cccc1F`, the inhibition is 7.63%.
Regarding `Oc1[nH]c2ccc(Br)cc2c1N=Nc1nn[nH]n1`, the inhibition was -3.84%.
Regarding `CCN(CC)C(=O)C(=O)c1cn(CC(=O)NCc2ccc3c(c2)OCO3)c2ccccc12`, the inhibition was 2.71%.
Regarding `COc1ccc(OCC(O)CNC(=O)Nc2ccc(Cl)cc2)cc1` (stereo not drawn), the inhibition was -6%.
For `O=C(Nc1ccc(Cl)cc1)N1CCc2[nH]c3ccccc3c2C1` the value was 1.46%; for `O=C(CC(=O)Nc1ccc(Cl)c(Cl)c1)N/N=C/c1ccc(O)cc1`, 3.68%.
The result for `NS(=O)(=O)c1ccc(CCNC(=O)Nc2ccc(Cl)cc2)cc1` reads 3.2%.
